The term IC50 denotes the concentration that inhibits the measured activity by half.

Out of some 1,000 compounds screened, about 410 (41%) were called active. The set was probably picked from earlier hits. These entries were drawn from the full list. A number with no mark means an inactive call.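 Rule for the calls: active = fitted half-maximal inhibitory concentration no more than tenfold above the top dose tested; inconclusive = flat fit with 30 to 70% activity, or poor fit; inactive = half-maximal concentration beyond tenfold above the top dose.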 Some results are limits rather than exact numbers.

The nature of the assay: YIC intramolecular FRET probe signal interference, dose response, counter-screen for RanGTP-importin-beta inhibitor project, biochemical, fluorescence FRET (AID 435026). The settings on record: Purified YIC probe, intramolecular FRET ratio YFP/CFP. (In general: Counterscreens check selectivity or assay interference.)
On to `CCN(CC)c1nc(-c2ccccc2)cc(C(F)(F)F)c1C#N`, for which the IC50 was 9.38 µM (active). To `CCN(CC(=O)Nc1cccc(S(=O)(=O)N2CCCCC2)c1)Cc1ccccc1` belongs above 50 µM; to `Cc1ccc(NC(=S)NCCN2CCOCC2)cc1`, above 50 µM. To `N#C/C(=C\c1ccc(N2CCOCC2)o1)C(=O)N1CCOCC1` belongs 5.73 µM (active); to `CCCC(C)c1nnc(NC(=O)C2CC(=O)N(c3ccc(OCC)cc3)C2)s1` (configuration not stated), above 50 µM; to `CC1CN(c2cc(=O)n(-c3cccc(Br)c3)c(=O)[nH]2)CC(C)O1` (configuration not stated), above 50 µM. To `N#Cc1c(N)n(CCOC(=O)c2ccc(Cl)cc2)c2nc3ccccc3nc12` belongs 3.73 µM (active).

As to `COc1ccc(C(=O)Cc2cnn(-c3ccccc3)c2)c(O)c1`, the IC50 is above 50 µM. Take `CC(=O)N1CCc2c(sc(NC(=O)CCS(=O)(=O)c3ccc(C)cc3)c2C(N)=O)C1`: the IC50 is 38 µM (active).

`Cc1ccc(-n2c(=O)c(C#N)cc3c(=O)n4ccccc4nc32)cc1C`: the IC50 is 1.78 µM (active). As to `CCOC(=O)c1oc2c(CN3CCN(CCO)CC3)c(O)c(CC)cc2c(=O)c1-c1nc2ccccc2s1`, the IC50 is 29.2 µM (active).

On to `CCOc1ccc(N=Cc2c(O)n(-c3cccc(C)n3)c(=O)c3ccccc23)cc1`, for which the IC50 was 34.7 µM (active). To `CCCOc1ccc(Cn2ccnc2)cc1[N+](=O)[O-]` belongs above 50 µM. Regarding `N#C/C(=C/c1ccc(N2CCOCC2)o1)C(=O)N1CCOCC1`, the 50% inhibitory concentration (IC50) is 5.08 µM (active). Under `CCC(=O)Nc1c(S(=O)(=O)c2ccccc2)c2nc3ccccc3nc2n1Cc1ccccc1` stands 17.3 µM (active); under `Cc1nc2ccccc2c2oc(C(=O)NCCCN3CCC(C)CC3)cc12`, above 50 µM; under `CC(=O)c1ccc(-c2ccc(Cn3c(C)nc4cc(N)c(C)nc43)cc2)cc1`, above 50 µM. To `CCN(CCO)C(=S)Nc1cc(C(=O)OC)ccc1C(=O)OC` belongs above 50 µM. In the case of `COC(=O)c1ccc2c(C(C)(C)O)c(C(C)(C)O)[nH]c2c1`, the IC50 is above 50 µM. To `CN1CCN(c2cc(=O)n(-c3ccc(Cl)cc3)c(=O)[nH]2)CC1` belongs above 50 µM. On to `CCN1CCc2nc(NC(=O)c3cc(F)c(F)cc3Cl)sc2C1`, for which the IC50 was above 50 µM.

Consider `CC(OC(=O)CNC(=O)c1cccc(F)c1)C(=O)NC1CCCCC1C` (configuration not stated), for which the IC50 was above 50 µM. To `COc1ccc(CCn2c(=N)c(C(=O)NCc3ccco3)cc3c(=O)n4cccc(C)c4nc32)cc1` belongs 50.2 µM (active). As to `N#C/C(=C/c1ccc(N2CCCCC2)o1)C(=O)NCCc1c[nH]c2ccccc12`, the IC50 is 0.753 µM (active). Under `Oc1c(CN2CCN(c3ccc(F)cc3)CC2)cc(Cl)c2cccnc12` stands above 50 µM.

For the compound `CNC(=O)c1cc2c(ccc3ccccc32)oc1=N`, the IC50 is 7.06 µM (active). Under `C/C(=N\N)c1c(-c2ccccc2)c2cc(Br)ccc2[nH]c1=O` stands above 50 µM; under `Cc1cc(O)ccc1NC1=CC(=O)CC(C)(C)C1`, above 50 µM; under `CC1(C)CC(=O)NC=C(c2ccccc2)C1`, above 50 µM. For the compound `O=C(NNc1c2ccccc2nc2ccccc12)c1cc2ccccc2cc1O`, the IC50 was above 50 µM. Under `COc1cccc(C(=O)c2cc3ccc(O)cc3oc2=O)c1` stands 28.1 µM (active).

As to `COc1ccc(-n2cnc3cc(NCc4ccco4)ccc32)cc1`, the IC50 is above 50 µM. To `COc1ccc(C(=O)C[n+]2ccc(N)c(C)c2C)cc1` belongs above 50 µM; to `CC(=O)c1cc(C#N)c(N2CC(C)OC(C)C2)nc1C` (configuration not stated), above 50 µM. Consider `CN(C)CCCn1c(N)c(C#N)c2nc(C#N)c(C#N)nc21`, for which the IC50 was 25 µM (active). `COc1cc(SC)ccc1C(=O)Nc1nc(C)cs1`: the IC50 is above 50 µM.

As to `OCCNCc1cccc(OCc2ccccc2Cl)c1`, the IC50 was above 50 µM. Regarding `CCCNS(=O)(=O)c1ccc2c(c1)CCCN2C(C)=O`, the IC50 was above 50 µM. Under `CCN1C(=O)/C(=C2/Sc3ccccc3N2CCCS(=O)(=O)O)SC1=S` stands 15 µM (active); under `CCOC(=O)c1c(C)oc2cc(Br)c(OCC(N)=O)cc12`, above 50 µM.

Consider `CC1CC(=O)N(CC(=O)Nc2cccc(Cl)c2)c2ccccc2S1(=O)=O` (configuration not stated), for which the IC50 is above 50 µM.

On to `COC(=O)c1cc2c(ccn2C)n1C`, for which the IC50 is above 50 µM. In the case of `Cc1ccc(N2CCN(c3ccc(C)cc3)C2c2ccccn2)cc1`, the IC50 was above 50 µM. For the compound `O=C(Nc1ccccc1-c1ccccc1)c1cccs1`, the IC50 is above 50 µM. Consider `CC(C)C1C2=C(CC(C)(C)CC2=O)ON1c1ccccc1` (configuration not stated), for which the IC50 is above 50 µM. With `O=c1cc(CN2CCN(S(=O)(=O)/C=C/c3ccccc3)CC2)c2ccc(O)cc2o1`, the IC50 is 44.1 µM (active).

As for `CCn1c2ccccc2c2cc(NC(=O)CNC)ccc21`, the IC50 was above 50 µM.

These data come from PubChem BioAssay AID435026 (Broad Institute, 2010).
